Reference: PubChem BioAssay AID651724 (National Center for Advancing Translational Sciences (NCATS), 2012)
About 1,700 (0.5%) of roughly 340,000 compounds were called active. Roughly 2% stayed inconclusive and do not appear here. Shown is part of a subset that was picked to be rich in actives. Unmarked numbers belong to inactive results. Cut-off read from the data, not from the text of the source: active = activity change below about -65%; inconclusive = mostly about -30% to -63%; inactive = weaker than that.
% is set by controls: 0 for no effect and ±100 for the full control effect.

These compounds were tested on CtBP / adenovirus E1A interaction (AlphaScreen) (assay: qHTS Assay for Inhibitors of the CtBP/E1A Interaction). Settings: AlphaScreen GST-E1A/His-CtBP binding, 1536-well; stronger effect = lower value.
In short: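 Protein mix (5X: 125 nM each GST-E1A, His-CtBP) was incubated with pinned compound 2 h at 37 deg C in dark, in 50 mM Tris pH 8.0 buffer with 300 mM NaCl. Glutathione donor and nickel acceptor beads followed; AlphaScreen signal read after 1 h.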
With Cc1nc2c(OCc3ccc(Cl)cc3Cl)cccn2c1N(C)CC1CC1 the activity change was -25.5%.
Cc1ccccc1C#CC1=CC(=O)CC(C)(C)C1 gave an activity change of 5.53%.
In the case of COc1ccc(CN2CCC(C)(Oc3cccc(F)c3)C2)c2ccccc12 (stereo unspecified), the activity change is reported as -13.7%.
Work on CSCCC(c1nnnn1Cc1ccccc1)N1CCN(C/C=C/c2ccccc2)CC1 (stereo unspecified) yielded an activity change of -18.4%.
CCCCCc1c(-c2cccc(Br)c2)ncn1CCc1ccccc1OC gave an activity change of -0.685%.
Work on CCOc1cc2ccccc2cc1C(=O)Nc1ccccn1 yielded an activity change of -7.02%.
O=C(NC1CCCCC1)C(c1cc2ccccc2o1)n1c(=O)c(-c2ccco2)nc2ccccc21 (stereo unspecified) showed an activity change of 6.62%.
Work on Cc1ccc2cccc([N+](=O)[O-])c2n1 yielded an activity change of -11.4%.
For CCN(CC)CCOc1ccc2c(c1)C(=NNC(=O)c1ccccn1)c1cc(OCCN(CC)CC)ccc1-2, the activity change was -70.2% (active).
COc1ccccc1CNc1nc(Nc2ccccc2Cl)c2sccc2n1 showed an activity change of -5.37%.
CC1(C(=O)NS(=O)(=O)c2ccc3ccccc3c2)CCN1C(=O)C1(c2ccc(Cl)cc2)CCC1 (stereo unspecified) was tested, and the activity change was -4.19%.
With CCCCC(=O)NC(c1ccc(OC)c(OC)c1)c1ccc2cccnc2c1O (stereo unspecified) the activity change was -94.2% (active).
COc1ccc(Cc2nnc(SCC(=O)Nc3ccc(C)c(Cl)c3)[nH]c2=O)cc1 gave an activity change of -19.5%.
CCCCCCN1CCN(C2CN(Cc3cn(CCCCCC)nn3)S(=O)(=O)C2)CC1 (stereo unspecified) showed an activity change of 0.678%.
In the case of COc1ccc(/C=N\NC(=O)c2sc(N)nc2C)cc1OC, the activity change is reported as -68.1% (active).
NC(c1csc(NC(=O)Nc2ccccc2Oc2ccccc2)n1)c1ccccc1Cl (stereo unspecified) gave an activity change of -22.8%.
In the case of CSCCC(NC(=O)c1ccco1)C(=O)Nc1cc(C)ccn1 (stereo unspecified), the activity change is reported as 0.873%.
For Cc1cc([N+](=O)[O-])ccc1NC1CCCC1, the activity change was -0.0944%.
For CNC(=S)N1CCN(c2ccccn2)CC1, the activity change was 5.96%.
Work on CCCCN(C=O)c1c(CC)nc2c(OCCC3CCCCC3)cccn12 yielded an activity change of -11%.
In the case of Oc1ccc2ccccc2c1N=Nc1nccs1, the activity change is reported as -93.9% (active).
COCOCCn1cc(CN2CCS(=O)(=O)N(Cc3ccc(-c4ccc(OC)cc4)cc3)C(CC(C)C)C2=O)nn1 (stereo unspecified) showed an activity change of -1.08%.
COC(=O)[C@]12CCCCC=C1N(CCC1=CCCCC1)C(=O)[C@H](CC(=O)N1CCSCC1)C2 gave an activity change of -7.56%.
Work on Cc1ccc(NC(=O)C2CC(=O)N(c3ccc4c(c3)OCCO4)C2)cc1S(=O)(=O)N1CCCCCC1 (stereo unspecified) yielded an activity change of -5.1%.
Work on CCCCNC(=O)C[C@@H]1C[C@@]2(C(=O)OC)CC(C)(C)CC=C2N(Cc2ccco2)C1=O yielded an activity change of 2.24%.
COCC1CCCCN1C(=O)c1cc(COc2ccc(C)c(C)c2)on1 (stereo unspecified) was tested, and the activity change was -0.436%.
With O=C(OCC(=O)N1CCCC1)c1ccc(Cl)nc1 the activity change was 2.13%.
With CCOC(=O)c1cc(-c2sc(NC(=O)c3ccccc3)nc2C)n(Cc2ccccc2)n1 the activity change was 0.44%.
CC(C)NC(=O)C1(C)CCCCCN1C(=O)c1ccc(-c2ccccc2)cc1 (stereo unspecified) was tested, and the activity change was -11.1%.
CC(C)c1cccc(C(C)C)c1Nc1cn[nH]c1 was tested, and the activity change was -13.7%.
Compound Cc1cc(Br)cn2c(Cc3ccccc3C(F)(F)F)c(C3CCCCC3)nc12 has an activity change of -6.97%.
Cc1cccn2c(=O)c3cc(C(=O)NCCN4CCOCC4)c(=N)n(Cc4cccnc4)c3nc12 gave an activity change of -25.6%.
For O=[N+]([O-])c1cccc(S(=O)(=O)NCc2ccccn2)c1, the activity change was 1.03%.
With CCCCCCCN=C(C)c1ccccc1O the activity change was 2.02%.
Work on COc1cc2ccc(C(C)=O)c(O)c2cc1OC yielded an activity change of 3.1%.
For COc1ccc(OCC(=O)Nc2ccc(NC(=O)c3ccco3)c(C)c2)cc1, the activity change was -2.52%.
Cc1cc(C)nc(N/N=C/c2c(CO)cnc(C)c2O)n1 was tested, and the activity change was -85.2% (active).
With CCOc1cccc(/C=N/NC(=S)NCCN2CCOCC2)c1O the activity change was -80.7% (active).
C=CCC[C@@H](CCCCC)OC(=O)/C=C/[C@@H](O)[C@H](O)C[C@H](O)CC=C gave an activity change of -9.7%.
For Cc1cc(Nc2ccc(N3CCOCC3)cc2)c2cccc(C)c2n1, the activity change was -16.1%.
In the case of CCCNC(=O)C1(C)CCN(Cc2csc(-c3ccc(Cl)cc3)n2)C1 (stereo unspecified), the activity change is reported as -2.56%.
Compound COC(=O)C1=CN(c2c(C)cc(C)cc2C)C(N)=C(C#N)C1c1cccc(F)c1 (stereo unspecified) has an activity change of 3.08%.
Cc1ccc(CN2CCN(c3ncccn3)CC2)c(C)c1 gave an activity change of -0.239%.
In the case of CC1CCN(S(=O)(=O)c2nnc(NC(=O)COc3ccccc3F)s2)CC1, the activity change is reported as 1.46%.
Work on C[C@H]1CN([C@@H](C)CO)S(=O)(=O)c2ccc(Br)cc2O[C@H]1CN(C)C(=O)c1cnccn1 yielded an activity change of 0.784%.
Work on C[C@@H]1CN([C@@H](C)CO)C(=O)c2cc(Br)cnc2O[C@H]1CN(C)Cc1ccc(-c2ccccc2)cc1 yielded an activity change of -2.2%.
Compound Cc1cccc(-n2cnc(C(=O)Nc3cccnc3)c2)n1 has an activity change of 3.1%.
For COc1ccc(/C=N/N(C)C2=NS(=O)(=O)c3ccccc32)cc1OC, the activity change was -89.3% (active).
Work on COc1cc(/C=N/NC(=O)CNC(=O)c2ccncc2)ccc1OC(C)=O yielded an activity change of -2.8%.
COc1ccc(C/C(C)=N/NC(=O)c2cc(C)oc2C)cc1 showed an activity change of 8.03%.
CCCCOCCCNC(=O)C[C@@H]1C[C@@]2(C(=O)OC)CCCCC=C2N(CCC2=CCCCC2)C1=O gave an activity change of -1.56%.
Cc1ccccc1-c1csc(C(O)c2cccc(Cl)c2)n1 (stereo unspecified) was tested, and the activity change was 3.42%.
For NC(=S)NN=Cc1ccc(OC(=O)COc2cc(Cl)c(Cl)cc2Cl)cn1, the activity change was -89.3% (active).
In the case of COc1ccc(NC(=O)CCC(=O)Nc2cc(OC)c(NC(=O)c3ccco3)cc2OC)c(OC)c1, the activity change is reported as -87.4% (active).
Compound C=CCOCCN(C)C1=NS(=O)(=O)c2ccccc21 has an activity change of 0.314%.
For Cc1ccc(C(=O)NC(=S)NCCN2CCOCC2)cc1, the activity change was -5.38%.
Compound COc1ccc(C(=O)Nc2c(N)nc(SCC(=O)Nc3ccc(C(C)=O)cc3)[nH]c2=O)cc1 has an activity change of -2.12%.
For Cc1ccc(-n2ncc3c(Nc4cccc(C(=O)O)c4)ncnc32)cc1, the activity change was -74.4% (active).
With O=C(Nc1ccccc1)Oc1cccc2cccnc12 the activity change was -90.3% (active).
With Cc1cc(NC(=O)CSc2ncc(C(F)(F)F)cc2Cl)no1 the activity change was -2.36%.
In the case of O=C1CC[C@@H](C(=O)N2CSC[C@@H]2C(=O)Nc2ccc(C(F)(F)F)cc2)N1, the activity change is reported as 2.94%.
In the case of C/C(=N\Nc1ccc(Cl)nn1)c1ccccc1O, the activity change is reported as -87.6% (active).
NC(c1ccccc1)c1csc(NC(=O)Nc2cccc(C(F)(F)F)c2)n1 (stereo unspecified) gave an activity change of -14.2%.
In the case of CN1OC[C@@H]2CN(S(=O)(=O)c3cccc(C(F)(F)F)c3)[C@H](c3ccc(-c4cc5ccccc5o4)cc3)C[C@@H]21, the activity change is reported as -21.8%.
C#CCN(C[C@@H]1[C@@H](OC(=O)NC2CC2)[C@@H](OC(=O)NC2CC2)Cn2c(=O)ccc(=O)n21)S(=O)(=O)c1ccc(C)cc1 was tested, and the activity change was 3.71%.
For O=C(NCCCn1ccnc1)C(=O)NCC1OCCN1S(=O)(=O)c1cc(F)ccc1F (stereo unspecified), the activity change was -71.2% (active).
For CCCCc1c(-c2ccc(Br)cc2)ncn1CCc1ccccc1OC, the activity change was -11.3%.
With Cc1cc(=O)[nH]c(N/N=C/c2c(C)nn(-c3ccccc3Cl)c2Cl)n1 the activity change was 5.1%.
For Cc1ccc(Cn2c(C)c3cnn(CC(=O)NCc4ccccn4)c(=O)c3c2C)cc1, the activity change was -24.7%.
C=CCNC(=O)COc1coc(CN2CCN(Cc3ccccc3)CC2)cc1=O was tested, and the activity change was 2.1%.
In the case of NC(c1csc(NC(=O)Nc2cccc(C(F)(F)F)c2)n1)C1CCCCC1 (stereo unspecified), the activity change is reported as -2.68%.
In the case of O=[N+]([O-])c1ccc2nc(-c3ccccn3)[nH]c2c1, the activity change is reported as -90.6% (active).
With COc1cccc(C(NC(C)=O)c2nc(-c3cnc4ccccc4c3)cs2)c1 (stereo unspecified) the activity change was -20.3%.
Cc1ccc(S(=O)(=O)N2CCC(N3CCCCCC3)CC2)cc1 was tested, and the activity change was -10.9%.
Compound FC(F)(F)c1ccccc1Cc1c(-c2ccccc2)nc2c3ccccc3ccn12 has an activity change of 6.14%.
With Cn1cc(Cl)c(C(=O)NNC(=S)Nc2cccc(Cl)c2)n1 the activity change was -27.4%.
In the case of CSc1ccc(CN2CCC2(C)C(=O)NCc2ccccc2Br)cc1 (stereo unspecified), the activity change is reported as -8.98%.
Compound C[C@@H]1CN([C@@H](C)CO)C(=O)CCCn2nncc2CO[C@H]1CN(C)C(=O)Nc1ccc(C(F)(F)F)cc1 has an activity change of -18.9%.
COC(=O)c1ccc(NCC(=O)c2ccccc2)cc1 gave an activity change of 6.11%.
In the case of Nc1nonc1-n1nnc(C(=O)N/N=C/c2ccccc2O)c1CN1CCCC1, the activity change is reported as -92.6% (active).
O=C1c2ccccc2C(=O)c2c1cccc2N1CCN(Cc2ccccc2)CC1 was tested, and the activity change was -94.4% (active).
Work on CCOC(=O)[C@]12CCCC=C1N(CCC1=CCCCC1)C(=O)[C@H](CC(=O)N1CCN(C(=O)c3ccco3)CC1)C2 yielded an activity change of -6.31%.
Compound Cc1noc(C)c1-c1ccc(C(=O)NCc2ccncc2)c2occc12 has an activity change of -17.7%.
With COc1cc(OC)c(/C=N/NC(=O)c2ccc([N+](=O)[O-])cc2)cc1Br the activity change was -0.151%.
For Cc1ccc(C(=O)Nc2ccc3c(c2)OCO3)cc1S(=O)(=O)N1CCCCC1, the activity change was -66.6% (active).
Compound O=C(Nc1ccc(C(=O)O)cc1)/C(=C/c1ccc([N+](=O)[O-])cc1)NC(=O)c1ccccc1 has an activity change of -2.48%.
With O=C(CSc1cccc2cccnc12)N/N=C/c1cccnc1 the activity change was -93.9% (active).
CCCOc1ccc(F)cc1-c1cc(C(=O)NCc2ccc(F)cc2)[nH]n1 showed an activity change of 0%.
In the case of CN(C(=O)CN1CCN(c2cc(-c3ccc(OCc4ccccc4)cc3)ncn2)CC1)c1ccccc1, the activity change is reported as 0.325%.
For COc1ccc(-c2ccc(CN3C(CC(C)C)C(=O)N(Cc4cn(CC5CCCCC5)nn4)CCS3(=O)=O)cc2)cc1 (stereo unspecified), the activity change was -0.831%.
In the case of O=C(N/N=C/c1ccccn1)C12CC3CC(CC(C3)C1)C2, the activity change is reported as 1.59%.
